High-throughput results (PubChem)
aGlu spleen mod: qHTS Assay for Inhibitors and Activators of Human alpha-Glucosidase From Spleen Homogenate; AID 2112, 2009; 0.006% of 240,000 active; Potency, µM (highest dose often 79.9 µM), for the others: at the top dose activity change, negative = inhibition, most hits filed as inhibitors; human spleen homogenate, 4-MU-alpha-glucoside fluorescence;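 note: potency is the fitted concentration of half-maximal effect; 0% = enzyme with vehicle and -100% = no enzyme basal signal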
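Human spleen homogenate (1 ug) with 4-methylumbelliferyl-alpha-D-glucopyranoside (1 mM final) in 50 mM citrate/phosphate pH 5.0, 0.01% Tween-20; 40 min at 37 C. Stopped at pH 10; 4-MU fluorescence Ex 365/Em 440 nm; AC50 by Hill fit.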
GAA glycogen mod: qHTS Assay for Inhibitors and Activators of Human alpha-Glucosidase Cleavage of Glycogen | 0.38% of 300,000 active | Potency, µM (top dose mostly 76.4 µM), inactives show at the top dose activity change, negative = inhibition, most hits filed as inhibitors | AID 2100, 2009 | recombinant GAA, glycogen substrate, Amplex Red glucose oxidase fluorescence | Lysosomal alpha-glucosidase (Homo sapiens), P10253;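 note: potency is the fitted concentration of half-maximal effect; 0% = full enzyme reaction and -100% = no-enzyme basal signal; the screen sought inhibitors and activators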
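Recombinant enzyme (4 nM final) with compounds titrated up to 77 uM and bovine liver glycogen (30 ug) in citrate pH 5.0, 0.01% Tween-20, 37 C 40 min. Released glucose detected by Amplex Red/glucose oxidase (Ex 573/Em 610); AC50 from Hill fits.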
GLA spleen mod: qHTS Assay for Inhibitors and Activators of Human alpha-Galactosidase From Spleen Homogenate; Alpha-galactosidase A (Homo sapiens), P06280; human spleen homogenate, 4MU-alpha-Gal fluorescence, 40 min; Potency, µM (doses to about 80 µM), inactives show top-dose activity change, negative = inhibition, usual class: inhibitors; 0.008% of 240,000 active;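 note: potency is the fitted concentration of half-maximal effect; 0% = enzyme with vehicle and -100% = no enzyme basal signal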
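Fluorogenic readout (Ex 365/Em 440 nm) of 4-methylumbelliferone released from 1 mM 4-MU-alpha-galactoside by spleen homogenate, 40 min at 37C, pH 5.0. Data normalized to no-enzyme and enzyme controls; Hill-equation AC50 from compound titrations.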
GLA inh pH 4.5: qHTS Assay for Inhibitors of Human alpha-Galactosidase at pH 4.5; purified enzyme, 4-MU-alpha-Gal fluorescence, pH 4.5; AID 1467, 2008; 230,000 tested, under 10 active; activity change, negative = inhibition, % at 105 µM;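 note: 0% = full activity with enzyme and -100% = basal without enzyme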
Target sequence (P06280 whole entry, looked up): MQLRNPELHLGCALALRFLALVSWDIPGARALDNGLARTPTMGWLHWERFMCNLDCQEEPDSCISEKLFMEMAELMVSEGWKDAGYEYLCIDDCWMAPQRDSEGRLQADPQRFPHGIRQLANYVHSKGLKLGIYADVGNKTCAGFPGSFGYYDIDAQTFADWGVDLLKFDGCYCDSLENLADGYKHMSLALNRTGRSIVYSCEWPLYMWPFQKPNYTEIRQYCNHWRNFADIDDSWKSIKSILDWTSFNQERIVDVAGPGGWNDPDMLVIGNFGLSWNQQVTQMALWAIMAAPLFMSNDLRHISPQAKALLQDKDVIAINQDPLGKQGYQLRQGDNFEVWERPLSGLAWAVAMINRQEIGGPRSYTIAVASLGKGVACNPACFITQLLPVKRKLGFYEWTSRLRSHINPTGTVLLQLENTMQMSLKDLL
GAA inhib: qHTS Assay for Inhibitors of Human alpha-Glucosidase as a Potential Chaperone Treatment of Pompe Disease; AID 1466, 2008; purified human GAA, 4-MU-alpha-glucoside fluorescence; Lysosomal alpha-glucosidase (Homo sapiens), P10253; 0.005% of 200,000 active; Potency, µM (highest dose often 76.9 µM), for inactives: at the highest dose activity change, negative = inhibition, usual class: inhibitors;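 note: potency is the fitted concentration of half-maximal effect; plate controls were uninhibited enzyme wells for no effect and no-enzyme background for full effect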
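Activity normalized between no-enzyme (basal) and enzyme-only wells. Conditions: 4 nM human enzyme, 400 uM fluorogenic substrate, citrate/phosphate pH 5.0 with Tween-20, 20 min room temperature, compounds up to 77 uM.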
N370S GC mod: qHTS Assay for Inhibitors and Activators of N370S glucocerebrosidase as a Potential Chaperone Treatment of Gaucher Disease. 0.092% of 330,000 active. Potency, µM (doses to about 59.4 µM), for inactives: at the highest dose activity change, negative = inhibition, most hits filed as inhibitors. Lysosomal acid glucosylceramidase (Homo sapiens), P04062. AID 2101, 2009. N370S GC spleen homogenate, 4MU-glucoside fluorescence;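 note: potency is the fitted concentration of half-maximal effect; 0% = full enzyme activity and -100% = no enzyme basal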
Numbers without * were called inactive; ? = inconclusive; · = no result shown; ! = a repeat was not active; [ ] = dose if it differs, or a comment. Hits are enriched below; roughly 0.41% of the tested compounds scored in any of these assays. Calls come from the whole dose curve; as a rule, active = well fitted curve in the direction sought with a large enough effect; inconclusive = small, poorly fitted or top-dose-only effect, or another doubt; inactive = no such curve, though single readings can be large; an effect the other way counts as inactive or inconclusive.

SMILES	aGlu spleen mod	GAA glycogen mod	GLA spleen mod	GLA inh pH 4.5	GAA inhib	N370S GC mod
COc1ccc(NC(=S)NNc2ccc(S(=O)(=O)Nc3ccccc3C(=O)O)cc2[N+](=O)[O-])cc1	-1%	25µM*	8%	-27	·	-11%
CCOc1ccc(-c2cc3nc(C4CCN(C(=O)OC(C)(C)C)CC4)c(C(=O)Nc4ccc(C)cc4C)cn3n2)cc1	·	35µM*	·	·	·	·
C#CCOCCOCCOCCNc1nc(N2CCN(C(=O)CCCCCCCCCCNC(=O)[C@H](CCCCN)n3cc(C[C@@H](C)CC)nn3)CC2)nc(N2CCN(C(=O)CCCCCCCCCCNC(=O)[C@H](CCCN=C(N)N)n3cc(C[C@@H](C)CC)nn3)CC2)n1	·	·	·	·	·	6.3µM*
NCCCCCCCCCCNCCCN	-3%	·	-3%	·	·	-1%
O=C(O)c1cc(=O)c2cc(Cl)ccc2[nH]1	-3%	·	10%	·	·	-7%
Cc1c(NC(=O)Cc2ccc(Cl)cc2)cccc1-c1nc2cccnc2s1	·	8%[76.3 µM]	·	·	·	·
CC(=O)Nc1ccc(NC(C)=O)s1	-8%	8.9µM*	4%	5	2%	-11%
CCOC(=O)c1c(/N=C/c2cccc([N+](=O)[O-])c2O)sc2c1CCC2	0%	-15%	-14%	-6	-3%	-9%
CCCCc1ccc(NC(=O)Nc2cccnc2)cc1	·	5%[76.3 µM]	·	·	·	11µM*
Cc1ccc(-c2nc3cccc(C)n3c2Nc2ccc3c(c2)OCO3)o1	·	1.8µM*	·	·	·	·
Oc1ccc(-c2csc(-c3cccnc3)n2)cc1O	7%	7.1µM*	1%	6	·	-20%
Cc1ccc([N+](=O)[O-])cc1-c1[nH]c(-c2ccc(O)c(O)c2)nc1-c1ccccc1	1%	14µM*	4%	7	-14%	?
COc1cc(CNc2ccc(N3CCN(C(C)=O)CC3)cc2)ccc1OCc1ccc(F)cc1	1%	25µM*	5%	5	2%	-17%
Cc1ccc(-c2nc3ccccn3c2Nc2ccccc2)o1	9%	7.9µM*	30%	5	7%	5%
CCOCCCn1c(SCC(=O)Nc2ccccc2OC)nc2c(oc3ccccc32)c1=O	·	12%[76.3 µM]	·	·	·	·
COc1cc(-c2nc3sccn3c2Nc2c(C)cccc2C)ccc1O	·	-18%[76.3 µM]	·	·	·	·
O=C(/C=C/c1ccc(/C=C/C(=O)Nc2ccc(C3=NCCN3)cc2)cc1)Nc1ccc(C2=NCCN2)cc1	-9%	·	9%	·	·	-6%
Cc1ccc(-c2nc(C#N)c(NCC3CCCO3)o2)cc1 (configuration not stated)	5%	?	10%	5	14%	-1%
COc1cc(CNc2ccc3[nH]c(=O)[nH]c3c2)ccc1OCC(=O)NC(C)(C)C	-3%	?	-5%	-6	-3%	-8%
Cc1ccn2c(NC3CCCC3)c(-c3ccccn3)nc2c1	5%	?	7%	0	-2%	-12%
CCOC(=O)Nc1ccc2c(c1)N(C(=O)CN(CC)CC)c1ccccc1CC2	·	8.9µM*	·	·	·	-18%
COC(=O)CCC(=O)OC1(C)C(=O)C=C2C=C(C3CC3)N(c3ccc(OC)cc3)C=C2C1=O (configuration not stated)	-8%[17.4 µM]	·	-2%[17.5 µM]	8	·	-3%[12.8 µM]
O=C1CC(N2CCN(c3ccccc3O)CC2)C(=O)N1Cc1ccccc1 (configuration not stated)	-4%	3.1µM*	-4%	0	-2%	9%
Cc1ccc(C)c(NC(=S)NNC(=O)c2ccco2)c1	0%	22µM*	9%	-9	0%	-5%
C=CCOc1cccc(CNc2ccc3[nH]c(=O)[nH]c3c2)c1	-1%	28µM*	-8%	-4	-2%	-13%
SMILES	aGlu spleen mod	GAA glycogen mod	GLA spleen mod	GLA inh pH 4.5	GAA inhib	N370S GC mod
COc1ccccc1N(O)C1CC(=O)N(c2ccc(Br)cc2)C1=O (configuration not stated)	0%	8.9µM*	2%	-1	-1%	5%
Cn1c(-c2ccc3c(c2)OCO3)cnc1NCc1ccc(Cl)cc1	-23%	?	-3%	-8	1%	6%
O=C(N/N=C/C1CC=CCC1)c1ccccc1O (configuration not stated)	-7%	32µM*	-1%	5	-10%	0%
NC(=O)C(=CNc1nc(-c2ccc(Cl)c(Cl)c2)cs1)C(N)=O	-3%	7.1µM*	7%	0	·	-19%
CCOc1ccccc1-c1nnc2n1N=C(c1cccc(OC)c1)CS2	-2%	·	-5%	·	·	-6%
O=C(NC(NC(=S)Nc1ccc(F)c([N+](=O)[O-])c1)C(Cl)(Cl)Cl)C(c1ccccc1)c1ccccc1 (configuration not stated)	-17%	·	-7%	·	·	-19%
COc1cc(/C=N/N2C(=O)CSC2=S)ccc1O	1%	32µM*	0%	-1	1%	-23%
COc1ccc(CC(=O)NCc2nnc(SCC(=O)c3ccc(OC)cc3)n2C)cc1	-9%	-5%	0%	-4	9%	-6%
COCCNc1ncnc2ccc(-c3ccccc3C(F)(F)F)cc12	7%	·	0%	·	·	-9%
CCc1ccc(NC2CC(=O)N(CCc3ccc(OC)c(OC)c3)C2=O)cc1 (configuration not stated)	-14%	-21%	-17%	-17	4%	20%
COc1ccc(N2CCN(C(=O)CSc3nnc(-c4cc5ccccc5cc4O)n3C)CC2)cc1	7%	-14%	-1%	4	1%	8%
CC(=O)Nc1ccc(S(=O)(=O)Nc2nc3ccccc3nc2Nc2ccc(O)cc2)cc1	4%	18µM*	6%	-6	·	-24%
Cc1cc(=O)oc2c(N)c(O)ccc12	6%	10µM*	-24%	-1	-1%	-11%
COc1cc(-c2nc3cnccn3c2Nc2c(C)cccc2C)ccc1O	0%	14µM*	-3%	-2	-1%	0%
CCN(CC)c1ccc(NC(=S)NC(=O)c2cccs2)cc1	5%	14µM*	11%	1	7%	?
